In paper PMC4336329 (PLoS ONE, 2015):
About 14,000 (4.5%) of roughly 310,000 compounds showed an effect of 50% or more. Effects have a minus sign here. Shown is part of a subset that was picked to be rich in strong results.

Target: human ether-à-go-go-related gene (hERG) potassium channel (human, UniProt Q12809)
Assay: primary screen, population patch clamp on CHO cells stably expressing hERG; higher = less effect of the substance
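Note: peak tail current of the secondary pulse compared with the same well before compound.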

human ether-à-go-go-related gene (hERG) potassium channel, sequence (Q12809 whole entry, looked up): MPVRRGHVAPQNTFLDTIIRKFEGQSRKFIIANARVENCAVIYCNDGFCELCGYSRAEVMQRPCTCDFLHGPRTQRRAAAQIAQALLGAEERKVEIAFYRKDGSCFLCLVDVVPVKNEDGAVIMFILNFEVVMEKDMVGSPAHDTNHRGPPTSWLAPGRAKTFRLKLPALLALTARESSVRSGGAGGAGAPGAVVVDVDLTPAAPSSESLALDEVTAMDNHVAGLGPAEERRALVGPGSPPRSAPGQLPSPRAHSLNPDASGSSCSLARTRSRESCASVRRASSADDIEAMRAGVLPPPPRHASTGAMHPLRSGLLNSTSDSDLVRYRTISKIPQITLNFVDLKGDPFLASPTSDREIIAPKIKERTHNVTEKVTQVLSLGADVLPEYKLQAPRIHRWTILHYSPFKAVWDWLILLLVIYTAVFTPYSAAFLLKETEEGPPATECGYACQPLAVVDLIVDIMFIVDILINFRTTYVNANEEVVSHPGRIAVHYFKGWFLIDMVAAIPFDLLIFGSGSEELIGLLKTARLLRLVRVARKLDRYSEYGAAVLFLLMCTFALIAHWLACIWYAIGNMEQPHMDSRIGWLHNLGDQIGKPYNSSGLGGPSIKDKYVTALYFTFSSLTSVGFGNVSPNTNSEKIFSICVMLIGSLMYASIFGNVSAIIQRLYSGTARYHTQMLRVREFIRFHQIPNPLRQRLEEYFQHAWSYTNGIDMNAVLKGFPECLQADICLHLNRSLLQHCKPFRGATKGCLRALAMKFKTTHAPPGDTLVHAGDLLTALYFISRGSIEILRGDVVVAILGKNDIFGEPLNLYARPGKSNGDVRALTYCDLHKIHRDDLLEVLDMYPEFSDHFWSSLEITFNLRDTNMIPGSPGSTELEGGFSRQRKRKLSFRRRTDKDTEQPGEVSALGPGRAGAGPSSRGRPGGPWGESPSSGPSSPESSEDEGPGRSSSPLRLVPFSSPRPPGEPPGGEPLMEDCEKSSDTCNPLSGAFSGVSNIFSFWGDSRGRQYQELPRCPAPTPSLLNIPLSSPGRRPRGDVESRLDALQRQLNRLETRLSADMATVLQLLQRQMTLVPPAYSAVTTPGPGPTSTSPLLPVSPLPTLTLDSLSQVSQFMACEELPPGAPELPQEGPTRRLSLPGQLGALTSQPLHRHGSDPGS

Row | Structure (SMILES) | hERG current change (%, negative = inhibition) at 10uM
1 | COc1ccc2c(c1)c(=O)c(C(=O)c1ccc(C)cc1)cn2CC(=O)Nc1ccc(F)cc1 | -10.1%
2 | COc1ccc(NCc2nnc(SCC(=O)Nc3ccc(OC)cc3)n2C)cc1 | -62.3%
3 | Cc1ccc(Sc2cc(C(=O)NCCCN(C)C)c3ccccc3n2)cc1 | -56.5%
4 | COc1ccc(C(=O)NCCC2=CCCCC2)cc1 | -9.79%
5 | N#CCN1CCN(CC(=O)Nc2ccc(OCc3ccccc3)cc2)CC1 | -4.27%
6 | CCOc1ccccc1N(CC(=O)NC1CCCC1)C(=O)CNC(=O)c1cccs1 | -3.75%
7 | CC(C)CC(=O)N1CCC(N2CCN(c3ccccc3)CC2)CC1 | -12%
8 | COc1ccc(CC(=O)NCc2cccs2)cc1OC | 2.71%
9 | CCC1CCCCN1CCCNC(=O)c1cn(CC)c2ccc(S(=O)(=O)N3CCc4ccccc4C3)cc2c1=O (stereo not drawn) | -72%
10 | CN(C(=O)CN1C(=O)C2C3CC(C(Br)C3Br)C2C1=O)C1CCCCC1 (stereo not drawn) | -8.93%
11 | Cc1cccc(NC(=O)NNS(=O)(=O)c2ccc(F)cc2)c1 | -1.81%
12 | O=C(CSc1nc(Nc2ccccc2)nc(N2CCOCC2)n1)N1CCCC1 | -60.4%
13 | CN(Cc1ccccc1)C(=O)c1cc2ccccc2o1 | -23%
14 | CCCCC(=O)OCC(=O)Nc1ccc(C)c(F)c1 | 14.6%
15 | CCCOc1ccc(/C(O)=C2/C(=O)C(=O)N(CCCOC)C2c2ccncc2)cc1 (stereo not drawn) | -53.1%
16 | O=C(CSc1nnnn1C1CC2C=CC1C2)Nc1ccc(C(=O)O)cc1 (stereo not drawn) | -6.04%
17 | COc1ccccc1OC(C)C(=O)N1CC(=O)Nc2ccccc21 (stereo not drawn) | 15.8%
18 | C/C=C/c1ccc(OCCOCCOc2cccc3cccnc23)c(OC)c1 | -50.5%
19 | CC(C)COP(=O)(OCC(C)C)C(O)c1ccccc1F (stereo not drawn) | -1.27%
20 | CN(C)c1ccc(CCc2ccc(N)cc2)cc1 | 19.9%
21 | O=C(N/N=C(\c1ccccc1)c1ccccn1)c1cccc([N+](=O)[O-])c1 | -65.6%

Row | Structure (SMILES) | hERG current change (%, negative = inhibition) at 10uM
22 | COC(=O)Cn1c(=NC(=O)c2nc3ccccc3s2)sc2cc(S(C)(=O)=O)ccc21 | -65.2%
23 | CN1C(=O)C2ON(c3ccccc3)C(c3cccs3)C2C1=O (stereo not drawn) | -13.6%
24 | Cl.OC(CN1CC=C(/C=C/c2ccc(Br)cc2)CC1)c1ccccc1 (stereo not drawn) | -2.33%
25 | Cc1cccc(N2C(=O)CC(NNc3nc4ccccc4s3)C2=O)c1 (stereo not drawn) | 10.6%
26 | CCN(c1ccccc1)S(=O)(=O)c1ccc(OCC(=O)N2CCCC2)cc1 | -10.4%
27 | Cc1cccc(N(Cc2ccccc2)C(=O)c2ccc(F)c(S(=O)(=O)N3CCOCC3)c2)c1 | -50.5%
28 | COc1ccc(OC)c(NC(=O)CSc2nnc(CNC(=O)COc3ccc(Cl)cc3)o2)c1 | -60.1%
29 | COc1cc(-c2noc(C)c2C#Cc2ccsc2)cc(OC)c1OC | 10.8%
30 | CCCCCCCN1C2=NCCCN2c2ccccc21.Cl | -58.5%
31 | COc1cccc(C(=O)N2CCN(Cc3ccccc3[N+](=O)[O-])CC2)c1 | -14.5%
32 | CC(=O)Nc1ccc(C=C(C(C)=O)C(C)=O)cc1 | 2.2%
33 | O=C(NCC1CCCO1)c1ccc(COc2ccc(Cl)cc2)cc1 (stereo not drawn) | -11.9%
34 | CCOc1c(Cl)cc(CNCc2ccccn2)cc1OC.Cl | -18.7%
35 | CCN1CCN(Cc2cccnc2)CC1 | 17.1%
36 | Cc1cccc(N(Cc2ccccc2)C(=O)c2cccc(S(=O)(=O)N3CC(C)OC(C)C3)c2)c1 (stereo not drawn) | -9.56%
37 | Cc1ccc(CNC(=O)c2cc3c(=O)n4ccccc4nc3n(CC3CCCO3)c2=N)cc1 (stereo not drawn) | -81.3%
38 | CCc1ccc(CNCc2ccc(F)cc2)cc1 | -21%
39 | Cc1cc(C)c2nc(N(CCCN(C)C)C(=O)c3ccc4c(c3)OCCO4)sc2c1.Cl | -51.2%
40 | O=S(=O)(c1cccs1)N1CCCc2cccc(O)c21 | 7.34%
41 | CCC(=O)Nc1sc2c(c1C(N)=O)CCN(C(C)=O)C2 | 10.7%
42 | COc1ccccc1C(=O)N/C(=C\c1ccc(Br)cc1)C(=O)N1CCCC1 | -48.6%

Row | Structure (SMILES) | hERG current change (%, negative = inhibition) at 10uM
43 | Cc1noc(C)c1S(=O)(=O)N1CCCC(C(=O)NCc2ccccn2)C1 (stereo not drawn) | 3.78%
44 | COc1ccc(C(=O)Nc2ccc(N3CCN(Cc4ccccc4)CC3)cc2)cc1 | -4.78%
45 | O=C(NCc1cccs1)c1noc2c1CCCC2 | -2.52%
46 | COc1ccc(C(=O)NNC(=O)C23CC4CC(CC(C4)C2)C3)cc1OC | 0.327%
47 | OCC[C@H]1C[C@H](O)[C@@H](O)[C@]2(CCc3ccccc3O2)O1 | 6.41%
48 | CC1CCCN(C(=O)Nc2ccc(Br)cc2Cl)C1 (stereo not drawn) | -16.4%
49 | O=C(C1COc2ccccc2O1)N1CCN(c2nc3c(F)cc(F)cc3s2)CC1 (stereo not drawn) | -16.6%
50 | Cc1ccccc1-c1nnc(-c2ccccc2)o1 | -6.58%
51 | CCOC(=O)c1cc2c(=O)n3cccc(C)c3nc2n(Cc2ccco2)c1=NC(=O)c1ccccc1 | -37.2%
52 | O=C(CCl)N(Cc1cc(=O)[nH]c2ccccc12)c1ccccc1 | 0.288%
53 | COc1cc(NC(=O)C2CCCCC2)c(OC)cc1NC(=O)CN1CCCCC1 | -12%
54 | COc1cc2c(cc1OC)C(C)N(C(=O)CCN1C(=O)C3C4C=CC(C4)C3C1=O)CC2 (stereo not drawn) | 16%
55 | O=C(O)CCCCCNC(=O)CSc1nnc(-c2ccco2)n1-c1ccccc1 | 11.9%
56 | O=C(CSc1nc2ncc(Cl)cc2[nH]1)Nc1cccc(F)c1 | 12.8%
57 | CCCc1cc(C(=O)NCc2ccco2)no1 | 9.57%
58 | O=C(NCc1cccc(Br)c1)C1CC2Cn3c(nc4ccccc43)C2N1c1ccccc1 (stereo not drawn) | -20.5%
59 | N#Cc1ccccc1NC(=S)NC(=O)C1CCC1 | 9.95%
60 | COC(=O)C1=C(c2ccc(-c3ccccc3)c(F)c2)C[C@@H]2CC[C@H]1N2C(=O)NC(C)C | -16.8%
61 | CCO.N#CC1=C(N)Oc2c(oc(CO)cc2=O)C1c1ccccc1[N+](=O)[O-] (stereo not drawn) | -1.44%
62 | COc1ccc(COc2ccc3ccc(=O)oc3c2)cc1 | 9.33%
63 | O=C(Cc1c(Cl)cccc1Cl)N1CCN(Cc2ccccc2)CC1 | -0.0324%

Row | Structure (SMILES) | hERG current change (%, negative = inhibition) at 10uM
64 | Cc1ccc(CN2CCN(Cc3ccccc3)C(CCO)C2)s1 (stereo not drawn) | -62.8%
65 | Cc1cc(NC(=O)CCC(=O)N(CC(=O)NCC2CCCO2)c2ccc(C)c(C)c2)no1 (stereo not drawn) | 8.68%
66 | COc1ccc(CN2CN(c3ccc(Cl)cc3)C(=O)N(n3cnnc3)C2)cc1 | -38.6%
67 | O=C(C(=C1N(Cc2ccc(Cl)nc2)CCN1Cc1ccc(Cl)nc1)[N+](=O)[O-])C(Cl)Cl | -26.6%
68 | CCOC(=O)N1CCC(N2Cc3cccc(C(=O)NCc4ccc(C)cc4)c3C2=O)CC1 | -42.6%
69 | Oc1c(C(c2ccco2)N2CCC3(CC2)OCCO3)sc2ncnn12 (stereo not drawn) | 1.38%
70 | CNc1ccc(NC(C)=O)cc1[N+](=O)[O-] | 1.68%
71 | CCCCC(C(=O)O)C(C)CC(=O)NNC(=O)c1ccco1 (stereo not drawn) | 13.2%
72 | CC(NC(=O)C(C)(C)C)C(c1cccs1)N1CCN(Cc2ccccc2)CC1 (stereo not drawn) | -14.3%
73 | CCOc1ccccc1NC(=O)N1CCC(c2nc3ccccc3[nH]2)CC1 | -23.6%
74 | Cc1ccc(S(=O)(=O)c2cnc(-c3ccccc3)nc2N2CCN(C)CC2)cc1 | -49.1%
75 | c1ccc(CCc2cn(C[C@H]3CC[C@@H]([C@@H]4CC[C@H](Cn5cc(CCc6ccccc6)nn5)O4)O3)nn2)cc1 | -38.2%
76 | Cc1ccc(CN2CCN(CCC(C)C)C(CCO)C2)s1 (stereo not drawn) | -29.5%
77 | CC/C(=C/c1sc2ccccc2[n+]1CC)SC.COS(=O)(=O)[O-] | 0.104%
78 | COC(=O)c1ccc2c(c1)C(C)(C)C(/C=C/c1ccccc1O)=[N+]2C.[I-] | -69.5%
79 | O=C(C[n+]1ccc2ccccc2c1)c1ccc(NC(=O)c2ccccc2)cc1.[Br-] | -0.135%
80 | CCN1CC2C3CCC(C)(O3)C2C1 (stereo not drawn) | -73.1%
81 | CCS(=O)(=O)Nc1ccc(C2=NN(S(=O)(=O)c3ccc(F)cc3)C(c3ccco3)C2)cc1 (stereo not drawn) | -38.8%
82 | Cc1ccc(NC(=O)CNCc2ccccn2)cc1S(=O)(=O)N(C)C | 20.9%
83 | Cc1ccc(NC(=S)N(CCN(C)C)Cc2cc3cc(C)cc(C)c3[nH]c2=O)cc1 | -7.41%
84 | COc1ccc(N2CCN(C(C)C(=O)N3CCc4ccccc43)CC2)cc1 (stereo not drawn) | -17.7%
